In the library only some 3.5% were active in any assay of this set; here they are far more common.
mHTT-CaM PPI inh = disrupts binding of mutant huntingtin to calmodulin. P42858. AlphaScreen His-mHTT/GST-CaM binding, luminescence. inhibition, % at 15 µM. 190,000 compounds, 3.6% hits
Pf apPOL block = Pf-apPOL DNA polymerase inhibition | Recombinant Pf-apPOL, molecular beacon fluorescence, 1.5 h | inhibition, % at 10 µM | 210,000 compounds, 0.25% hits | AID 1794808
Of the large screens only hits and unclear results are named; the others gave an inactive call; ! = not confirmed by another sample. Cut-off read from the data, not from the text of the source: active = inhibition above about 50%; inactive = the rest.

CC(Sc1ccc(Cl)cc1)C(=O)Nc1ccccc1C(=O)N1CCCC1 (stereo not given)	none
COc1ccc(C2C(=C(O)c3ccc(Cl)cc3)C(=O)C(=O)N2C)cc1 (stereo not given)	none
O=C(NC1CCCc2ccccc21)C1CCN(S(=O)(=O)N2CCCCCC2)CC1 (stereo not given)	none
O=C1c2ccccc2C(=O)N1CSc1nc2ccccc2[nH]1	none
COc1ccc(Cl)cc1C(=O)N1CC2CC(NC(=O)c3cccs3)C1C2 (stereo not given)	none
Cc1ccc(-c2nc(N3CCOCC3)c3ccccc3n2)cc1	none
COc1ccc(C(=O)N2CCC3(CC2)CN(C)CC3c2noc(C3CC3)n2)c(C)c1 (stereo not given)	none
CSc1ccc(C=Nc2c(-c3ccco3)nc3ccccn23)cc1	mHTT-CaM PPI inh 80.0
Cn1nc(-c2nc(-c3cccc(F)c3)no2)c2c1CCN(C(=O)c1c(F)cccc1F)C2	none
COc1ccc(O)c(C(=O)CC(=O)c2cccc(C)c2)c1	mHTT-CaM PPI inh 59.3
Clc1cccc(C2Nc3cccc4cccc(c34)N2)c1	mHTT-CaM PPI inh 82 (no result: Pf apPOL block)
CC(C)N1Cc2cc(C(=O)NCc3ccc(F)cc3Cl)sc2C1	none
N#CC1=C(N)OC2=C(C(=O)CCC2)C12CCCC2	none
Cn1nc(CC#N)c(C#N)c1N	none (no result: mHTT-CaM PPI inh)
CCNc1cc(N2CCC(CCC(=O)NCc3ccc(Cl)cc3)CC2)ncn1	none
O=C(C1CCCCC1)N1CCCN(Cc2noc(-c3ccccc3)n2)CC1	none
O=C1C=C/C(=C/c2ccc(Br)o2)O1	none (no result: Pf apPOL block)
O=C(Nc1ccccc1C(=O)Nc1nccs1)c1cccc(Br)c1	none
CCCC(=O)N1CCc2cc(OC)c(OC)cc2C1COc1ccc(OC)cc1 (stereo not given)	none
Cc1nc2c3ccccc3nc(SCc3cccc(F)c3)n2n1	none
Cc1nc2cc(N3CC(C(=O)NCc4ccc(OC(C)C)cc4)CC3=O)ccc2o1 (stereo not given)	mHTT-CaM PPI inh 100
O=S(=O)(c1cccs1)n1cnc2ccccc21	none
Cc1cccc(N2COc3cc4c(cc3C2)OCO4)c1	mHTT-CaM PPI inh 59.0
COc1cc(C(=O)OC(Cc2ccccc2)C(F)(F)F)cc(OC)c1OC (stereo not given)	none (no result: mHTT-CaM PPI inh)
COc1ccc(S(=O)(=O)Nc2ccccc2C(=O)NCc2ccccc2)cc1	none
CC(C)(C)n1nc2c(c1NC(=O)c1c(F)cccc1Cl)CSC2	none
Cc1ccc2c(S(=O)(=O)O)ccc(O)c2n1	none
Cc1ccccc1C(=O)CC(=O)c1ccccc1O	mHTT-CaM PPI inh 50.2
CC(NC(=O)c1cn2c(n1)CSCC2)c1cccnc1 (stereo not given)	none
CCCN1C(=O)C2(c3cc(Br)ccc31)N1CC3(C)CN2CC(C)(C1)C3=O (stereo not given)	none
O=C(C1c2ccccc2CCN1C(=O)C1CC1)N1CCN(c2ccc(F)cc2)CC1 (stereo not given)	mHTT-CaM PPI inh 55
O=C(CC1=CCCCC1)NC1CCc2[nH]c3ccc(Br)cc3c2C1 (stereo not given)	mHTT-CaM PPI inh 100
CC(=O)C(=CN(C)C)c1ncccc1[N+](=O)[O-]	none (no result: mHTT-CaM PPI inh)
COc1cc(NCc2ccccc2Cl)cc(OC)c1	mHTT-CaM PPI inh 75
CC(C)(C)c1ccc(O)c(N=C/C=C/c2ccc([N+](=O)[O-])cc2)c1	none
CC(C)C1C(=O)N(Cc2cn(CCC3OCCCO3)nn2)CCS(=O)(=O)N1Cc1ccc(-c2ccccc2)cc1 (stereo not given)	mHTT-CaM PPI inh 55.7
CCCCCCn1c(SCC(O)CO)nc2c1c(=O)[nH]c(=O)n2C (stereo not given)	none
COCCCNC(=O)C1CCN(Cc2cc3ccccc3n2Cc2ccccc2C)CC1	mHTT-CaM PPI inh 64
NNC(=O)c1ccc(Oc2cccc(C(F)(F)F)c2)nc1	none (no result: mHTT-CaM PPI inh)
COc1cc(OC)cc(C(=O)N2CCN(c3cc(C)cc(C)c3)C(=O)C2C)c1 (stereo not given)	none
COCCCNC(=O)c1sc2cc(F)ccc2c1Cl	none
COc1ccccc1N=Cc1c(C)[nH]n(-c2ccccc2)c1=O	none
COc1cc(CN2CCN(c3cc(C)ccc3C)CC2)cc(I)c1O	mHTT-CaM PPI inh 85
CCNc1cc(N2CCC(CCC(=O)Nc3ccc(OC)c(OC)c3)CC2)ncn1	none
O=C1NN(c2ccc(Cl)c(Cl)c2)C(=O)/C1=C/c1ccc(-c2ccc3c(c2)COC3=O)o1	mHTT-CaM PPI inh 60, Pf apPOL block 56
COc1ccc(NCc2ccc(Cl)cc2Cl)cc1OC	none
Cc1cc(C)n(-c2cc(N3CCN(C(=O)Nc4ccc5c(c4)OCCO5)CC3)nc(C)n2)n1	none
O=C(NCCCN1CCCc2ccccc21)C1CCc2nc(N3CCOCC3)ncc2C1 (stereo not given)	none
O=C(Nc1cc(-c2ccco2)nn1CCO)c1cnccn1	mHTT-CaM PPI inh 92
NNc1ncnc2ccccc12	mHTT-CaM PPI inh 100.3 (no result: Pf apPOL block)
O=C(c1c[nH]c2ccccc12)N1CCC2(CC1)NC(=O)N(Cc1ccccc1)C2=O	mHTT-CaM PPI inh 62.1
CCN(CC)C(=O)CC(c1ccc(OC)cc1)c1c(OC)cc(OC)c2ccc(=O)oc12 (stereo not given)	none
COc1cc(CN2CCCCCCC2)cc(OC)c1O	mHTT-CaM PPI inh 72
CCN1Cc2nnn(Cc3ccccc3)c2-c2cc(F)ccc2S1(=O)=O	mHTT-CaM PPI inh 94
Cc1sc(NC(=O)c2ccco2)c(C(c2cccnc2)N2CCN(c3ccccc3)CC2)c1C (stereo not given)	none
O=c1[nH]c2ccccc2n1CCCSc1nc2ccccc2o1	mHTT-CaM PPI inh 51.0
O=C(Nc1ccccc1C(F)(F)F)C1CC(=O)N(c2ccccc2Cl)C1 (stereo not given)	none
CC1C(=O)N(Cc2cn(Cc3ccco3)nn2)CCS(=O)(=O)N1Cc1ccc(-c2cccc(N(C)C)c2)cc1 (stereo not given)	mHTT-CaM PPI inh 63.9
CCOc1ccccc1NC(=O)c1c[nH]c(=O)n(-c2ccc(F)cc2)c1=O	mHTT-CaM PPI inh 72
CCc1c(C)c(C#N)c2nc3ccccc3n2c1NCCCN(CC)CC	Pf apPOL block 82
O=C(NCCOc1ccc(-c2ccccn2)nn1)c1cc(Cl)ccc1Cl	mHTT-CaM PPI inh 100
c1ccc2c(C3Nc4cccc5cccc(c45)N3)cccc2c1	mHTT-CaM PPI inh 77 (no result: Pf apPOL block)
O=C(Nc1nc(-c2ccccn2)cs1)c1ccc(S(=O)(=O)N2CCOCC2)cc1	none
CCCSc1nnc2c(n1)OC(c1cccnc1)Nc1ccccc1-2 (stereo not given)	Pf apPOL block 52
CC(C)C(=O)N1CCCc2ccc(NC(=O)C(=O)NCc3ccsc3)cc21	none
COc1ccc(-c2cc(C(=O)NCc3cccnc3)c3cc(Br)ccc3n2)cc1	none
Cc1c(C(=O)N2CCCCCC2)oc2ccc(S(=O)(=O)N3CCC4(CC3)OCCO4)cc12	none
Cc1cc(NC(=O)c2c(O)c3cccnc3n(-c3ccc(F)cc3)c2=O)ccc1F	none
Cc1ccc(C2CC(c3ccccc3O)=NC3(CCN(C)CC3)N2)cc1 (stereo not given)	none
CCOC(=O)c1ccc(NC(=O)CC(NCCCOC)C(=O)O)cc1 (stereo not given)	none
COc1ccc(NC(=O)CCOc2ccccc2)c(OC)c1	none
CCN1CCN(C(=O)Cn2cc(C)sc2=NC(=O)c2cccc(Cl)c2)CC1	none
Cc1ccc2nc(/C(C#N)=C/C=C/c3ccco3)[nH]c2c1	mHTT-CaM PPI inh 67
CCOc1ccccc1NC(=O)c1c(NCc2ccccn2)sc2c1CCCCC2	mHTT-CaM PPI inh 73
COc1cc(C2CC(=O)Nc3n[nH]c(C)c32)cc(OC)c1O (stereo not given)	none

Screening data: PubChem BioAssay, University of Kansas High Throughput Screening Laboratory
